# Test results: the supplement of paper PMC10681739
# Molecular target: RUNX1 (UniProt Q01196)
# Test: RUNX1 binding intensity (PBM fluorescence), RUNX1 alone (arbitrary fluorescence units); higher = stronger binding
# Details: RUNX1 concentration 2 nM; ETS1 concentration 0 nM
# Experimental: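 Cooperative gcPBM on 36-bp genomic probes with neighbouring ETS1 and RUNX1 sites. Recombinant human RUNX1 (2 nM) was incubated alone or with ETS1 (25 nM) and detected with anti-RUNX1 antibody plus Alexa488 secondary. Values are medians over 4 replicate spots; the RUNX1+ETS1 data were normalised to the RUNX1-only data. The probes sit in constant array flanks that are not printed.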
# 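Throughout, for RUNX1 binding intensity (PBM fluorescence), RUNX1 alone: Full-length recombinant human RUNX1 bound to double-stranded 36-bp genomic probes on a high-density microarray, scored as Alexa488 fluorescence per spot via anti-RUNX1 antibody, median of four replicate spots.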
# RUNX1, sequence (Q01196 whole entry): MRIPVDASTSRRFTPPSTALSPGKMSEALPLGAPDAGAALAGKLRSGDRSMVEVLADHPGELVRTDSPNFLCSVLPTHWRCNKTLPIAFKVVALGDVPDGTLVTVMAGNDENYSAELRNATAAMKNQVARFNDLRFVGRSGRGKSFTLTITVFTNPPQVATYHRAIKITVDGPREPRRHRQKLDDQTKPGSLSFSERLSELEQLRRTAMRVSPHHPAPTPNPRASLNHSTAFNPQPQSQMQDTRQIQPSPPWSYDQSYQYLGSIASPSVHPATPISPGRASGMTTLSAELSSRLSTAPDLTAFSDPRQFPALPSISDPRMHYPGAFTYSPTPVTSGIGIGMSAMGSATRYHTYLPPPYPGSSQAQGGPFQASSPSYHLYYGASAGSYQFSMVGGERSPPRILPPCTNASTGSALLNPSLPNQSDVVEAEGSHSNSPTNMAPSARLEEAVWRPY
row,Sequence,RUNX1 binding intensity
1,CCAAAATTGCCACGGAAACCACATCTTTCAGGCGAG,1520
2,GTTGGGAGGCGCACATCCGGCGGTTACCCGGTGCTT,785
3,ATTCCTAGAGAGGAAATGCGGGCTCAGGGTGTCGGC,754
4,TGTCTCATTTCCTGTAGGTAACAGGCACCACAATAG,968
5,CGTTCTCTCATTTCCTGTGTGCACCCACATGAACCA,1740
6,GAGGTGCCGGAAGCCAGTAGGTGGTTTTGGGTGCTA,695
7,ACTCCAGAGGAAGTGGCAAGACGAGCGCGGTAACGG,728
8,CGAAGCCAGGAAATAAGGATAAACCACAGAAAGAAA,1260
9,TGTGGAGACAGGAAGCACTAACCTCAAACCTCTTTC,908
10,ATCAGAGCGGAAATCTCAGTCTTGTGTGGGGACCTG,647
11,GGCAACCCAAGGAAGTATCTCTGAAACCACACAACA,1040
12,AAAGGCGGAAGGGGGGCAGGGAACCCACAAAACAGA,959
13,GGAATTTCTTTTTCCGGTCCCGCAGGGTCAGCTGAG,735
14,GCGGGGACCCGGATGTGTGTGGTGGCGGCGGCCGAA,700
15,CTAACCCTTCTCTTCCTGCAAAAACCACAACAAAGG,2250
16,AACCCACCGGATGGAAGCTGCCACTCAGCCGCAGGA,836
17,CTGTCTGCTTCCCGTGGCCAGCCCTGACCGCGGCCC,1060
18,GCCTCCTCAGGAAATTGCCCAAAATAGCCACATGTC,1090
19,ACTGGCTTCACTTCCTCCGCGGTTCCTCGGAGCCGC,917
20,TGAGAAAGCTATTTCCGCCCACAAAGAGGCAAGTCT,763

row,Sequence,RUNX1 binding intensity
1,AACAACAGGATGCTCTCTAGTCTAACAGTGGTAACA,866
2,TGAGCTCAGGCCGGAAGCGGTGGATGATGGCACACA,716
3,CGGGAACACCCACTTCCGCCACAGACCTGCTCAAAA,1090
4,GCGACCCGACCCGGCGGAAACCACCTCGACAGCCTC,953
5,TTCATCTCTCACTTCCTGTGGTGACGGCTGACGGGG,1030
6,GCAATGCCGCTACCGGAAGTGCGGGTCGCGCTCCCG,749
7,TCTGGCTTCCTGTCTTAATAGGGCTTTGTGGTGTGC,832
8,CTAGGCCACCGGAAGTCTCCGCAGTGGTTTTGCAAA,762
9,TGGCTTATCCTAACAGGAAGTGGTTTATCTGATCCT,767
10,GTGGGGGTGACAGGATGCGGGTAGAGGGCTCAGCCA,909
11,GCCAGGGCAGGAAGTTGCTAACCGCCCCAGAGCAGG,804
12,CCCCTCGCCCTTCCGCATTGCGGGTTACTTCGGTTG,1900
13,TAGGCTGAAGACTTCCGCCCCGCAGAGGACTTGCCT,839
14,GACCTGCCTTCCGGCCTCCGTCACATGACCGCACAG,1110
15,AGCTCTGCCAGGAAGTGAGAACCACAGGCCTCCCCT,837
16,GGAGGGGAGCAGGAAGCTGAGGTTTTGTGAGTCAGA,753
17,CTTTTCCATGCAGGAAGTGGTTTTTAGAGTGTAGAG,896
18,CGATGCTTCCGGCCTCCTATTGGGTGGTTTCTTGGC,789
19,AGCCTGGCCTCGGCAGGATGTGGGTGTAGGTCATGC,732
20,ACCAGAAGCACTGCAGGATGTGGTATCAAGACGCCT,774

# Molecular target: T1, ETS1 (UniProt P14921)
# T1 sequence: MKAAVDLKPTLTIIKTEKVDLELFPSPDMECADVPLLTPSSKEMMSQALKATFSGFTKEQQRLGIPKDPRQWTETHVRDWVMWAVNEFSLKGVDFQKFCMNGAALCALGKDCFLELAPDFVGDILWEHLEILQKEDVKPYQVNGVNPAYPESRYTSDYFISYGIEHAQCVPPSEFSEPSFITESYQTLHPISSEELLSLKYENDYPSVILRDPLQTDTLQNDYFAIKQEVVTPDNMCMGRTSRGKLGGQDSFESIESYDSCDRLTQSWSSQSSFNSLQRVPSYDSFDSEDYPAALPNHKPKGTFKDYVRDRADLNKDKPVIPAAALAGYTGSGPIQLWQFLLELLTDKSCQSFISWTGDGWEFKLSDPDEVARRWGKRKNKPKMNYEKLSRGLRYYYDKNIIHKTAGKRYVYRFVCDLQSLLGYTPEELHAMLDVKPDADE
# Test: ETS1 binding intensity (PBM fluorescence) in presence of RUNX1, normalised to ETS1-only experiment (arbitrary fluorescence units); higher = stronger binding
# Details: ETS1 concentration 1 nM; RUNX1 concentration 25 nM
row,Sequence,ETS1 binding intensity
1,CCAAAATTGCCACGGAAACCACATCTTTCAGGCGAG,687
2,GTTGGGAGGCGCACATCCGGCGGTTACCCGGTGCTT,3090
3,ATTCCTAGAGAGGAAATGCGGGCTCAGGGTGTCGGC,1560
4,TGTCTCATTTCCTGTAGGTAACAGGCACCACAATAG,1470
5,CGTTCTCTCATTTCCTGTGTGCACCCACATGAACCA,3230
6,GAGGTGCCGGAAGCCAGTAGGTGGTTTTGGGTGCTA,2120
7,ACTCCAGAGGAAGTGGCAAGACGAGCGCGGTAACGG,1560
8,CGAAGCCAGGAAATAAGGATAAACCACAGAAAGAAA,3180
9,TGTGGAGACAGGAAGCACTAACCTCAAACCTCTTTC,8830
10,ATCAGAGCGGAAATCTCAGTCTTGTGTGGGGACCTG,1820
11,GGCAACCCAAGGAAGTATCTCTGAAACCACACAACA,1190
12,AAAGGCGGAAGGGGGGCAGGGAACCCACAAAACAGA,610
13,GGAATTTCTTTTTCCGGTCCCGCAGGGTCAGCTGAG,1520
14,GCGGGGACCCGGATGTGTGTGGTGGCGGCGGCCGAA,3350
15,CTAACCCTTCTCTTCCTGCAAAAACCACAACAAAGG,1720
16,AACCCACCGGATGGAAGCTGCCACTCAGCCGCAGGA,1700
17,CTGTCTGCTTCCCGTGGCCAGCCCTGACCGCGGCCC,621
18,GCCTCCTCAGGAAATTGCCCAAAATAGCCACATGTC,667
19,ACTGGCTTCACTTCCTCCGCGGTTCCTCGGAGCCGC,514
20,TGAGAAAGCTATTTCCGCCCACAAAGAGGCAAGTCT,1370

row,Sequence,ETS1 binding intensity
1,AACAACAGGATGCTCTCTAGTCTAACAGTGGTAACA,820
2,TGAGCTCAGGCCGGAAGCGGTGGATGATGGCACACA,8670
3,CGGGAACACCCACTTCCGCCACAGACCTGCTCAAAA,1380
4,GCGACCCGACCCGGCGGAAACCACCTCGACAGCCTC,1000
5,TTCATCTCTCACTTCCTGTGGTGACGGCTGACGGGG,4690
6,GCAATGCCGCTACCGGAAGTGCGGGTCGCGCTCCCG,26000
7,TCTGGCTTCCTGTCTTAATAGGGCTTTGTGGTGTGC,1080
8,CTAGGCCACCGGAAGTCTCCGCAGTGGTTTTGCAAA,25800
9,TGGCTTATCCTAACAGGAAGTGGTTTATCTGATCCT,31300
10,GTGGGGGTGACAGGATGCGGGTAGAGGGCTCAGCCA,2770
11,GCCAGGGCAGGAAGTTGCTAACCGCCCCAGAGCAGG,4850
12,CCCCTCGCCCTTCCGCATTGCGGGTTACTTCGGTTG,591
13,TAGGCTGAAGACTTCCGCCCCGCAGAGGACTTGCCT,974
14,GACCTGCCTTCCGGCCTCCGTCACATGACCGCACAG,1210
15,AGCTCTGCCAGGAAGTGAGAACCACAGGCCTCCCCT,3140
16,GGAGGGGAGCAGGAAGCTGAGGTTTTGTGAGTCAGA,2490
17,CTTTTCCATGCAGGAAGTGGTTTTTAGAGTGTAGAG,20100
18,CGATGCTTCCGGCCTCCTATTGGGTGGTTTCTTGGC,1050
19,AGCCTGGCCTCGGCAGGATGTGGGTGTAGGTCATGC,7380
20,ACCAGAAGCACTGCAGGATGTGGTATCAAGACGCCT,6680
